Data on 15 compounds can be found in PubChem BioAssay (NCI).

Among the test systems are SR leukemia; RPMI-8226 leukemia; OVCAR-8 ovarian; OVCAR-4 ovarian; SK-OV-3 ovarian; IGROV1 ovarian; OVCAR-3 ovarian; HS 578T breast; NCI/ADR-RES ovarian.
Common to all, as to experiment: NCI-60 one-dose screen, 48 h (100 = growth as untreated, 0 = no growth, -100 = all killed)
Conditions in all cases: 10 µM unless noted

About 83,000 compounds went through this panel and 20% of them were active in at least one assay; those are over-represented in the sample as a whole.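 48-hour exposure, single concentration, 96-well plates; percent growth endpoint where 0 means no net growth. Active: below 10.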 Unmarked numbers belong to inactive results. Active and inactive are the calls of the source.

With `O=C(NCCCCNC(=O)OCc1ccc2c(Cl)cc(Cl)c(O)c2n1)OCc1ccc2c(Cl)cc(Cl)c(O)c2n1`, the growth with SR leukemia is 17%; in the experiment on RPMI-8226 leukemia, 25%; with OVCAR-8 ovarian, 11.2%; in the experiment with OVCAR-4 ovarian, 38.9%; in the experiment on SK-OV-3 ovarian, 30.5%; in the experiment on IGROV1 ovarian it was 11.1%. Moreover, the growth was -40.3% (active) in the experiment with OVCAR-3 ovarian, 21.9% with HS 578T breast and 3.44% (active) with NCI/ADR-RES ovarian.
With `CCOC(=O)c1cc2c(=O)oc3ccccc3c2oc1=O`, the growth was -26% (active) with SR leukemia; 84.7% in the experiment on RPMI-8226 leukemia; 102% in the experiment on OVCAR-8 ovarian; 96.4% with OVCAR-4 ovarian; 102% with SK-OV-3 ovarian; 103% with IGROV1 ovarian. Further, the results for the growth with OVCAR-3 ovarian, in the experiment with HS 578T breast and in the experiment on NCI/ADR-RES ovarian were 112%, 100% and 112%, respectively.
Regarding `CCCCCCCCCCCCCCCCCCOc1ccccc1CC(=O)OCC[N+]1(C)CCCC1`, the growth in the experiment with SR leukemia was 17.8%; in the experiment with RPMI-8226 leukemia, 21.6%; in the experiment with OVCAR-8 ovarian it was 11.9%; in the experiment on OVCAR-4 ovarian, 27.9%; in the experiment on SK-OV-3 ovarian, 94.1%; with IGROV1 ovarian, -58% (active). The growth is 22.3% with OVCAR-3 ovarian, 30.3% in the experiment with HS 578T breast and 82.3% with NCI/ADR-RES ovarian.
For `Nc1nc(=S)c2ncn(C3OC(COP(=O)(O)O)C(O)C3O)c2[nH]1` (centres undefined), the growth in the experiment on SR leukemia was 11.7%; with RPMI-8226 leukemia, 10.9%; in the experiment on OVCAR-8 ovarian, 13.8%; with OVCAR-4 ovarian it was 32.2%; in the experiment with SK-OV-3 ovarian it was 5.27% (active); in the experiment on IGROV1 ovarian, 44.2%. Also, the growth is 7.25% (active) with OVCAR-3 ovarian, 67.5% in the experiment with HS 578T breast and 20.9% with NCI/ADR-RES ovarian.
For the compound `CCn1c(=S)[nH]c2c(=O)n(C)c(=O)n(C)c21`, the growth in the experiment on SR leukemia is 110%; in the experiment with RPMI-8226 leukemia it was 101%; in the experiment with OVCAR-8 ovarian, 101%; with OVCAR-4 ovarian it was 114%; in the experiment on SK-OV-3 ovarian, 107%; in the experiment with IGROV1 ovarian, 102%. Also, the growth was 121% in the experiment on OVCAR-3 ovarian, 160% in the experiment on HS 578T breast and 103% in the experiment with NCI/ADR-RES ovarian.
Turning to `C=CCn1c(SCC(=O)Nc2ccc(C(=O)/C=C/c3cc4cc(OC)ccc4nc3Cl)cc2)nnc1-c1ccc(Br)cc1`, the growth with SR leukemia is 58.4%; in the experiment with RPMI-8226 leukemia, -19.8% (active); in the experiment on OVCAR-8 ovarian, 79.8%; in the experiment with OVCAR-4 ovarian, 84.8%; in the experiment with SK-OV-3 ovarian, 95.7%; in the experiment with IGROV1 ovarian, 78.4%. Also, the growth in the experiment with OVCAR-3 ovarian is 97.4%; in the experiment with HS 578T breast, 89.2%; with NCI/ADR-RES ovarian it was 92.3%.
For `Cc1ccc(-c2nc3nc(-c4ccccc4)nc(N4CCNCC4)c3o2)cc1`, the growth in the experiment on SR leukemia was -43% (active); with RPMI-8226 leukemia, -61.5% (active); in the experiment with OVCAR-8 ovarian it was -73.8% (active); with OVCAR-4 ovarian, -82% (active); with SK-OV-3 ovarian it was -99.6% (active); in the experiment with IGROV1 ovarian it was -76.7% (active). Further, the figures for the growth in the experiment with OVCAR-3 ovarian, in the experiment on HS 578T breast and in the experiment with NCI/ADR-RES ovarian were -89.7% (active), -51.4% (active) and -58.1% (active), respectively.
For `C#Cc1ccc(NC(=O)c2ccc(/C=C/C(=O)c3nccn3C)cc2)cc1`, the growth is -18.8% (active) with SR leukemia; -25.9% (active) with RPMI-8226 leukemia; 5.61% (active) in the experiment on OVCAR-8 ovarian; 9.83% (active) with OVCAR-4 ovarian; 18.7% in the experiment with SK-OV-3 ovarian; -37.3% (active) with IGROV1 ovarian. Besides, the values for the growth with OVCAR-3 ovarian, in the experiment with HS 578T breast and with NCI/ADR-RES ovarian were -86% (active), 33.1% and -7.85% (active), respectively.
`COc1cc(NC(C)CCCNC(C)C)c2ncccc2c1OC` (centres undefined): the growth with SR leukemia was 110%; in the experiment with RPMI-8226 leukemia it was 87.7%; in the experiment with OVCAR-8 ovarian it was 91.3%; in the experiment on OVCAR-4 ovarian it was 76.1%; in the experiment with SK-OV-3 ovarian it was 96.3%; in the experiment on IGROV1 ovarian it was 75.9%. In addition, the growth in the experiment with OVCAR-3 ovarian is 70%; with HS 578T breast, 91.9%; in the experiment with NCI/ADR-RES ovarian, 85.4%.
`Cc1ccc(-c2cc(-c3ccc(Cl)cc3)nc(NC(=O)c3cccnc3)n2)cc1`: the growth in the experiment on SR leukemia was 89.1%; in the experiment on RPMI-8226 leukemia, 86.3%; in the experiment on OVCAR-8 ovarian, 103%; with OVCAR-4 ovarian, 100%; in the experiment with SK-OV-3 ovarian it was 109%; with IGROV1 ovarian it was 102%. Further, the values for the growth in the experiment on OVCAR-3 ovarian, with HS 578T breast and with NCI/ADR-RES ovarian were 115%, 103% and 104%, respectively.
Regarding `CCc1n(Cc2ccc3ccccc3c2)cc[n+]1Cc1ccc2ccccc2c1`, the growth in the experiment on SR leukemia is -28% (active); in the experiment with RPMI-8226 leukemia it was -23.1% (active); with OVCAR-8 ovarian, -4.85% (active); in the experiment with OVCAR-4 ovarian, 2.44% (active); in the experiment with SK-OV-3 ovarian, 9.89% (active); in the experiment with IGROV1 ovarian, -21.7% (active). The results for the growth in the experiment with OVCAR-3 ovarian, with HS 578T breast and in the experiment with NCI/ADR-RES ovarian were -16.3% (active), 4.38% (active) and 92.5%, respectively.
`C/C(=N/O)c1ccc(F)cc1`: the growth was 68% in the experiment with SR leukemia; 85.5% in the experiment on RPMI-8226 leukemia; 86.5% with OVCAR-8 ovarian; 95.3% in the experiment with OVCAR-4 ovarian; 85.2% in the experiment with SK-OV-3 ovarian; 84.5% with IGROV1 ovarian. Besides, the growth was 132% in the experiment with OVCAR-3 ovarian and 95.6% in the experiment with HS 578T breast.
As for `CCCCNc1ccc(C#N)c(OCCN(CC)CC)c1`, the growth in the experiment with SR leukemia was 93.8%; in the experiment on RPMI-8226 leukemia it was 93.3%; with OVCAR-8 ovarian, 100%; in the experiment with OVCAR-4 ovarian, 105%; with SK-OV-3 ovarian, 102%; in the experiment on IGROV1 ovarian, 105%. Besides, the growth is 109% in the experiment with OVCAR-3 ovarian, 123% in the experiment on HS 578T breast and 98.4% with NCI/ADR-RES ovarian.
In the case of `COC(=O)c1cc(-c2ccccc2)[nH]c1N/N=C/c1c(Cl)cccc1Cl`, the growth is -9.18% (active) in the experiment with SR leukemia; -12.7% (active) in the experiment on RPMI-8226 leukemia; 15.4% in the experiment with OVCAR-8 ovarian; 64.5% with OVCAR-4 ovarian; 24.4% in the experiment on SK-OV-3 ovarian; -44.5% (active) in the experiment on IGROV1 ovarian. Moreover, the growth is -76.7% (active) in the experiment on OVCAR-3 ovarian, -30.4% (active) with HS 578T breast and -16.2% (active) in the experiment with NCI/ADR-RES ovarian.
Take `COc1ccc2[nH]cc(-c3nc(-c4c[nH]c5ccncc45)cs3)c2c1`: the growth in the experiment on SR leukemia was 0.735% (active); in the experiment with RPMI-8226 leukemia, -20% (active); in the experiment with OVCAR-8 ovarian, 38.6%; in the experiment with OVCAR-4 ovarian, 47.3%; in the experiment on SK-OV-3 ovarian it was 86.3%; with IGROV1 ovarian, 64.7%. For the same compound, the growth in the experiment on OVCAR-3 ovarian was -13.2% (active); in the experiment on HS 578T breast, 93.2%; in the experiment on NCI/ADR-RES ovarian, 59.9%.
